Source: PubChem BioAssay
IP6K1 inhibitor: Primary qHTS assay for small molecule inhibitors of Inositol hexaphosphate kinase 1 (IP6K1). IP6K1 kinase, ADP-Glo luminescence, 2 h; stronger effect = lower value. activity change, % (series mostly up to about 58 µM). 0.81% of 140,000 active; in the data active = activity change below about -25%
Target sequence (Q92551 whole entry, looked up): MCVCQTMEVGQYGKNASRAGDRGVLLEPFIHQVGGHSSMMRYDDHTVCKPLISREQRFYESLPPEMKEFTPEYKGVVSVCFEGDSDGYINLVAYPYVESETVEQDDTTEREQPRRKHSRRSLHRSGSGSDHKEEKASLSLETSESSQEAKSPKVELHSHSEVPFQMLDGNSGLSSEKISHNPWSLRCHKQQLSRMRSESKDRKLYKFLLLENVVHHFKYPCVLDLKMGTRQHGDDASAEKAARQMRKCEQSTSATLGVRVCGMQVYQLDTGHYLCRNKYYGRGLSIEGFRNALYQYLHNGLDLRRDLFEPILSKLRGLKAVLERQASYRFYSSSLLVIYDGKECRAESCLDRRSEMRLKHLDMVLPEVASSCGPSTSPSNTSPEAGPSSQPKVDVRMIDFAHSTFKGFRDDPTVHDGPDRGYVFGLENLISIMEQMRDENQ
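ADP-Glo luminescence measures ADP made by human IP6K1 during a 2 h RT reaction with ATP/IP6 (mix at 1.3 mM/130 uM); top library doses 57.5 and 19.1 uM final.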
KDM5B inh: Primary screen for KDM5B Histone Demethylases FDH-coupled qHTS; Lysine-specific demethylase 5B (Homo sapiens), Q9UGL1; KDM5B demethylase, FDH-coupled NADH fluorescence (FDH is formaldehyde dehydrogenase); Potency, µM (doses to about 57.7 µM), actives largely listed as inhibitors; 2.6% of 220,000 active; AID 1347165, 2019; also: nearly all actives have a fitted effect of over 70% in size
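Inhibition is measured as reduced NADH fluorescence generation from FDH coupling to formaldehyde release. Truncated KDM5BΔAP at 200 nM final acts on H3K4me3 peptide (12.5 µM in substrate mix) in pH 7.5 HEPES buffer with Tween-20, 30 min, room temperature.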
SNCA expr inh: Primary qHTS assay for inhibitors of alpha-synuclein gene (SNCA) expression; HEK-293 SNCA-luciferase knock-in, luminescence, 24 h; Potency, µM (series often up to 57.2 µM), hits mostly inhibitors; 0.17% of 140,000 active; also: nearly all actives have a fitted effect of over 45% in size
SNCA viab count: GF-AFC viability counterscreen for inhibitors of alpha-synuclein gene (SNCA) expression; HEK-293-SNCA-luc viability, GF-AFC fluorescence, 24 h; AID 1671193, 2021; Potency, µM (series often up to 57.1 µM), most hits filed as cytotoxic; 0.12% of 150,000 active; also: nearly all actives have a fitted effect of over 30% in size
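Cytotoxicity counterscreen: after 24 h compound treatment of genome-edited SNCA-luciferase HEK-293 cells, live-cell protease substrate GF-AFC read by fluorescence after 30 min; activity scaled between DMSO (0%) and medium-only (-100%), curves Hill-fitted.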
Large screens that a line does not name were inactive; ! = not confirmed by another sample. Only some compounds are listed: those with a hit (about 2.9% of all), similar ones and a draw of the others. Unless noted, calls follow the shape of the dose curve; as a rule, active = well fitted curve in the direction sought with a large enough effect; inconclusive = small, poorly fitted or top-dose-only effect, or another doubt; inactive = no such curve, though single readings can be large; an effect the other way counts as inactive or inconclusive.

NC1CCN(Cc2ccc(C(=O)NCc3ccc(S(N)(=O)=O)cc3)c(=O)[nH]2)C1 (centres undefined)	KDM5B inh 22.4µM
COC1CN(c2ccc(C)cc2)C12CCN(C(=O)COc1ccccc1)CC2 (centres undefined)	none
COc1cc2ncnc(Nc3ccc(F)c(Cl)c3)c2cc1NC(=O)/C=C/CN1CCCCC1	SNCA viab count 24µM (no result: KDM5B inh, SNCA expr inh)
Cc1noc(C)c1-c1cc2cc(CO)oc2c(-c2ccccc2)n1	KDM5B inh inconclusive
Cc1cc(C(=O)N2CCCC(CN3CCOCC3)CC2)nn1C (centres undefined)	none
CCc1noc(-c2ccn3c(CNC(=O)CCC4CCCC4)nnc3c2)n1	KDM5B inh 4.5µM
Nc1nc2c(c(C(=O)N[C@H](c3ccccn3)C3CC(O)C3)n1)CCCC2 (some centres undefined)	KDM5B inh 28µM
O=C(CCN1c2ccccc2Sc2ccccc21)N1CCCC(c2nc(C3CCOCC3)no2)C1 (centres undefined)	KDM5B inh 25µM
COc1ccc(-c2cnc3[nH]cc(CC(=O)N4CCC(OC)CC4)c3c2)cc1	KDM5B inh 35µM
O=C(O)C(Cc1cccs1)c1ccccc1 (centres undefined)	none (no result: IP6K1 inhibitor, SNCA expr inh, SNCA viab count)
O=C(c1ccoc1)N1CCC(Cc2noc(-c3ccncc3)n2)C1 (centres undefined)	none
CCOc1ccccc1-c1noc(-c2nnn3c2COC(c2ccc(F)cc2)C3)n1 (centres undefined)	KDM5B inh inconclusive
O=C(O)CSCC(=O)N[C@H]1C[C@H]2C(=O)Nc3ccc(-c4cccs4)cc3C(=O)N2C1	KDM5B inh 28µM
O=C(NCc1cccnc1)c1ccc2nnc(-c3ccc(OC(F)(F)F)cc3)n2c1	none (no result: KDM5B inh)
CN(C)[C@@H]1CN(C2CCOCC2)CC[C@@H]1CO	none
CC(Cc1cccs1)NC(=O)C1CCCO1 (centres undefined)	none (no result: IP6K1 inhibitor, SNCA expr inh, SNCA viab count)
Cc1ccoc1-c1nc2ccncc2[nH]1	KDM5B inh 31.6µM!
Cc1noc(-c2ccccc2OC2CCN(C(=O)CCC3CCCC3)C2)n1 (centres undefined)	none (no result: KDM5B inh)
C[S+](=O)([O-])c1ccc(-c2nccc3c(=O)cc(-c4cccnc4)oc23)cc1	KDM5B inh 35µM
CCN(C(=O)CN1C(=O)NC2(CCC(C)CC2)C1=O)c1ccccc1 (centres undefined)	none
Cc1nc(NCC2CC2)ncc1C(=O)O	KDM5B inh 22µM
CCOC(=O)N1CCN([C@H]2CS(=O)(=O)C[C@@H]2S(=O)(=O)c2ccccc2)CC1	none (no result: IP6K1 inhibitor, SNCA expr inh, SNCA viab count)
CCCNc1cc(C)ccc1C	none (no result: IP6K1 inhibitor, SNCA expr inh, SNCA viab count)
O=C(NC1CCCC1)c1ccc2c(c1)n(Cc1cccc(F)c1)c(=O)c1ccnn12	KDM5B inh inconclusive
CNC(=O)c1cccc2c(C)nnn12	KDM5B inh 31.6µM
COc1ccccc1CNC(=O)c1ccc2nnc(-c3ccc(Cl)cc3)n2c1	none (no result: KDM5B inh)
CN(C)C/C=C/C(=O)Nc1cccc(C(=O)Nc2cccc(Nc3ncc(Cl)c(-c4c[nH]c5ccccc45)n3)c2)c1	SNCA viab count inconclusive (no result: KDM5B inh, SNCA expr inh)
O=C(CCNS(=O)(=O)c1ccccc1)N1CCCCCC1	none (no result: IP6K1 inhibitor, SNCA expr inh, SNCA viab count)
CC1=C[C@@H](CN2CCC[C@H]2CO)[C@H](C(C)C)C[C@H]1Cc1nnc(-c2ccc(N(C)C)cc2)o1	KDM5B inh 11µM
CN(C)c1cccc(-c2nccc3c(=O)cc(N4CCOCC4)oc23)c1	KDM5B inh 35.5µM
CCCc1noc(-c2cccn3c(CNC(=O)c4cc(F)ccc4Cl)nnc23)n1	KDM5B inh 25µM
CN(C)C[C@@H]1CN(c2ncccn2)C[C@H]1NC(=O)c1c(F)cccc1F	KDM5B inh 31.6µM
CCOc1ccc(NC(=O)c2c(NCc3cc(OC)c(OC)cc3OC)sc3c2CCCC3)cc1	IP6K1 inhibitor -30, KDM5B inh inconclusive
COc1ccc(-c2cnc3[nH]cc(CC(=O)N4CCCC4)c3c2)cc1	KDM5B inh 35µM
CC1(C(=O)N2CCC(c3ccccc3)CC2)CCOCC1	SNCA expr inh inconclusive
COCCNC(=O)c1cnc2c(c1)N(Cc1ccccc1C(F)(F)F)CCC2	KDM5B inh 35µM
CC(C)(C)C(=O)Oc1ccc2c(=O)c(-c3ccc(Cl)cc3)coc2c1	none (no result: IP6K1 inhibitor, SNCA expr inh, SNCA viab count)
CC(C)(C)n1cc(-c2cc(C(=O)N3C[C@H]4CC[C@H]3C4)c3ccccc3n2)cn1	KDM5B inh 32µM
CC1CCN(CCNC(=O)c2ccc(Cn3c(SCc4ccccc4)nc4cccnc43)cc2)CC1	KDM5B inh inconclusive, SNCA viab count 10µM
CCNc1cc(N2CCC(CCC(=O)Nc3ccc4c(c3)OCCO4)CC2)ncn1	SNCA expr inh inconclusive
CCCOCCNC(=O)c1c(C)noc1-c1ccc2c(c1)OCO2	KDM5B inh 28µM
COc1cccc(CNC(=O)CCC2CCN(S(=O)(=O)c3ccccc3)CC2)c1	none
COc1ccc(CNC(=O)Cn2nc(C)c3sc(-c4ccccc4)nc3c2=O)cc1	KDM5B inh inconclusive
CC1Oc2ccc(NC(=O)c3ccccc3)cc2CN(Cc2ccc(Cl)cc2)C1=O (centres undefined)	KDM5B inh inconclusive, SNCA viab count inconclusive
C[S+](=O)([O-])c1ccc(-c2nc(C(=O)NCc3cccs3)n3ccccc23)cc1	none
COCCNC(=O)c1ccc2c(c1)N(C)C(CC(=O)N(C)C(C)C)CO2 (centres undefined)	KDM5B inh 28.2µM
Fc1ccc(-c2cc3c(cn2)CN(Cc2ccncc2)CCN3)cc1Cl	KDM5B inh 35µM, SNCA expr inh inconclusive
CCNC(=O)N1CCC(c2noc(COc3ccc(C)cc3)n2)CC1	none
O=C1NC2(CCCN(Cc3ccc(F)cc3)C2)COc2ccccc21 (centres undefined)	KDM5B inh 25µM
CN1CCN(c2ccc(-c3nccc4c(=O)cc(N5CCOCC5)oc34)cn2)CC1	KDM5B inh inconclusive
CN(C)C/C=C/C(=O)Nc1ccc(C(=O)Nc2cccc(Nc3ncc(Cl)c(-c4c[nH]c5ccccc45)n3)c2)cc1	SNCA expr inh 0.171µM, SNCA viab count inconclusive (no result: KDM5B inh)
Cn1cc(Nc2ccc(Cl)cc2)c2nc(CN3CC[S+](=O)([O-])CC3)cn2c1=O	KDM5B inh 28µM
c1cc2nc(C3CCN(C4CCCCC4)C3)[nH]c2cn1 (centres undefined)	KDM5B inh 40µM!
CO[C@H]1C(=O)N(C2CCN(C(=O)c3cccc4[nH]ccc34)CC2)[C@H]1c1ccncc1	KDM5B inh 25µM
CCNc1c(NC(=O)Nc2ccc(Br)cc2)c(=O)oc2ccccc12	none (no result: IP6K1 inhibitor, SNCA expr inh, SNCA viab count)
N#CC1CCN(C(=O)c2c[nH]c3ncccc23)CC1	SNCA expr inh inconclusive
CCN1CCN(C(=O)c2ccc3c(c2)n(Cc2cccc(F)c2)c(=O)c2ccnn23)CC1	KDM5B inh 25µM
O=C1CN(C(=O)Cc2c[nH]c3ncc(-c4ccccc4)cc23)CCN1	KDM5B inh 40µM
Cn1c(C(=O)NCCc2cnc[nH]2)nc2nc(-c3ccccc3)c(Cl)cc21	KDM5B inh 35.5µM
O=C1c2cc(N3CCOCC3)nc(-c3ccc(F)cc3)c2CN1CC1CC1	KDM5B inh 39.8µM
Cc1ccc(C#N)c(N2CCC3(CC2)CC(c2ccccc2)C(=O)N3C)n1 (centres undefined)	KDM5B inh 28µM
O=c1cc(-c2cccnc2)oc2c(NCc3ccc(F)cc3)nccc12	none
COc1ccc(NC2=NS(=O)(=O)C(c3ccc(C(C)C)cc3)=C2C)cc1Cl	none (no result: IP6K1 inhibitor, SNCA expr inh, SNCA viab count)
Cc1cc(C)cc(NC(=O)CCC(=O)N2Cc3ccccc3Oc3ncccc32)c1	none
